In PubChem BioAssay AID1159580 (chemical genetic matrix, 2015):
“And” between values parts separate entries of the source, which are not always exact repeats. Identical values can stand only once. The campaign covered roughly 5,500 compounds. About 2,000 (36%) were called active. Not shown: some 18% with an inconclusive outcome. No stated cut-off is given here; in the data, active means normalized growth mostly below about 0.91 (no sharp cut-off); inconclusive means no clear call, values can overlap the other calls; inactive means mostly above about 0.92. The list shows a part of the results.

Experiment: chemical genetic growth profiling, strain panel (AID 1159580);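 further: tested at 20 µM; growth read once vehicle control cultures reached saturation at 30 °C; 1 = growth at the plate median or of vehicle wells; lower values mean less growth of the strain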
Conditions: growth OD

Measured: normalized growth

CCCCC1C(=O)N(c2ccccc2)N(c2ccccc2)C1=O
inactive: S. cerevisiae deletion strains, locus YJR075W, strain HOC1, hits give low values 1 | S. cerevisiae deletion strains, locus YKL009W, strain mrt4, hits give low values 0.98 | S. cerevisiae deletion strains, locus YKL068W, hits give low values 0.963 | S. cerevisiae deletion strains, locus YKL085W, strain MDH1 (second series), hits give low values 0.959 | S. cerevisiae deletion strains, locus YKL085W, strain MDH1, hits give low values 0.959 | S. cerevisiae deletion strains, locus YKL160W, strain elf1, hits give low values 1.01 | S. cerevisiae deletion strains, locus YKL190W, strain CNB1, hits give low values 0.972 | S. cerevisiae deletion strains, locus YKR001C, strain vps1, hits give low values 0.994 | S. cerevisiae deletion strains, locus YKR026C, strain gcn3, hits give low values 0.988 | S. cerevisiae deletion strains, locus YKR091W, strain srl3, hits give low values 0.986 | S. cerevisiae deletion strains, locus YLL001W, strain dnm1, hits give low values 0.992 | S. cerevisiae deletion strains, locus YLL026W, hits give low values 0.99 | S. cerevisiae deletion strains, locus YLL041C, strain sdh2, hits give low values 0.985 | S. cerevisiae deletion strains, locus YLR027C, strain aat2, hits give low values 0.987 | S. cerevisiae deletion strains, locus YLR039C, strain RIC1, hits give low values 0.895 | S. cerevisiae deletion strains, locus YLR058C, strain SHM2, hits give low values 0.987 | S. cerevisiae deletion strains, locus YLR102C, strain apc9, hits give low values 0.983 | S. cerevisiae deletion strains, locus YLR113W, strain HOG1, hits give low values 0.899 | S. cerevisiae deletion strains, locus YLR221C, strain rsa3, hits give low values 1.02 | S. cerevisiae deletion strains, locus YLR258W, strain gsy2, hits give low values 0.993 | S. cerevisiae deletion strains, locus YLR262C, strain YPT6 (second series), hits give low values 0.93 | S. cerevisiae deletion strains, locus YLR262C, strain YPT6, hits give low values 0.893 | S. cerevisiae deletion strains, locus YLR268W, strain sec22, hits give low values 1.06 | S. cerevisiae deletion strains, locus YLR320W, strain mms22, hits give low values 1.02 | S. cerevisiae deletion strains, locus YLR330W, strain CHS5, hits give low values 0.984 | S. cerevisiae deletion strains, locus YLR342W, strain FKS1 (second series), hits give low values 0.994 | S. cerevisiae deletion strains, locus YLR342W, strain FKS1, hits give low values 0.978 | S. cerevisiae deletion strains, locus YLR357W, strain rsc2, hits give low values 1.04 | S. cerevisiae deletion strains, locus YLR370C, strain arc18, hits give low values 0.973 | S. cerevisiae deletion strains, locus YLR371W, strain rom2, hits give low values 1 | S. cerevisiae deletion strains, locus YLR384C, strain iki3, hits give low values 0.996 | S. cerevisiae deletion strains, locus YLR418C, strain cdc73, hits give low values 0.995 | S. cerevisiae deletion strains, locus YML016C, strain PPZ1, hits give low values 0.98 | S. cerevisiae deletion strains, locus YML032C, strain rad52, hits give low values 1.02 | S. cerevisiae deletion strains, locus YML120C, strain ndi1, hits give low values 0.999 | S. cerevisiae deletion strains, locus YML124C, strain tub3, hits give low values 0.982 | S. cerevisiae deletion strains, locus YMR058W, strain fet3, hits give low values 0.993 | S. cerevisiae deletion strains, locus YMR078C, strain ctf18, hits give low values 0.988 | S. cerevisiae deletion strains, locus YMR125W, strain sto1, hits give low values 0.989 | S. cerevisiae deletion strains, locus YMR129W, hits give low values 0.986 | S. cerevisiae deletion strains, locus YMR205C, strain PFK2, hits give low values 0.989 | S. cerevisiae deletion strains, locus YMR223W, strain ubp8, hits give low values 0.967 | S. cerevisiae deletion strains, locus YMR231W, strain pep5, hits give low values 0.996 | S. cerevisiae deletion strains, locus YMR263W, strain SAP30, hits give low values 0.997 | S. cerevisiae deletion strains, locus YMR307W, strain GAS1, hits give low values 0.971 | S. cerevisiae deletion strains, locus YNL067W, strain RPL9B, hits give low values 1.02 | S. cerevisiae deletion strains, locus YNL071W, strain lat1, hits give low values 0.994 | S. cerevisiae deletion strains, locus YNL128W, strain TEP1, hits give low values 0.99 | S. cerevisiae deletion strains, locus YNL153C, strain GIM3, hits give low values 1.04 and 1 | S. cerevisiae deletion strains, locus YNL175C, strain NOP13, hits give low values 0.971 | S. cerevisiae deletion strains, locus YNL183C, strain NPR1, hits give low values 0.946 | S. cerevisiae deletion strains, locus YNL197C, strain WHI3, hits give low values 0.976 | S. cerevisiae deletion strains, locus YNL209W, strain ssb2, hits give low values 1 | S. cerevisiae deletion strains, locus YNL224C, strain SQS1, hits give low values 0.972 | S. cerevisiae deletion strains, locus YNL233W, strain BNI4, hits give low values 1.04 | S. cerevisiae deletion strains, locus YNL248C, strain rpa49, hits give low values 1.03 | S. cerevisiae deletion strains, locus YNL250W, strain rad50, hits give low values 0.972 | S. cerevisiae deletion strains, locus YNL271C, strain bni1, hits give low values 0.979 | S. cerevisiae deletion strains, locus YNL298W, strain CLA4, hits give low values 0.998 | S. cerevisiae deletion strains, locus YNL307C, strain MCK1, hits give low values 1.01 | S. cerevisiae deletion strains, locus YNL322C, strain KRE1 (second series), hits give low values 0.982 | S. cerevisiae deletion strains, locus YNL322C, strain KRE1, hits give low values 0.973 | S. cerevisiae deletion strains, locus YNR049C, strain mso1, hits give low values 0.985 | S. cerevisiae deletion strains, locus YNR052C, strain pop2, hits give low values 0.999 | S. cerevisiae deletion strains, locus YOL006C, strain TOP1, hits give low values 1.05 | S. cerevisiae deletion strains, locus YOL012C, strain htz1 0.887 | S. cerevisiae deletion strains, locus YOL147C, strain pex11, hits give low values 0.993 | S. cerevisiae deletion strains, locus YOR001W, strain rrp6, hits give low values 0.99 | S. cerevisiae deletion strains, locus YOR061W, strain CKA2, hits give low values 0.977 | S. cerevisiae deletion strains, locus YOR069W, strain VPS5, hits give low values 0.984 | S. cerevisiae deletion strains, locus YOR070C, strain gyp1, hits give low values 0.999 | S. cerevisiae deletion strains, locus YOR080W, strain dia2, hits give low values 0.987 | S. cerevisiae deletion strains, locus YOR083W, strain WHI5 (second series), hits give low values 0.994 | S. cerevisiae deletion strains, locus YOR083W, strain WHI5, hits give low values 1.02 | S. cerevisiae deletion strains, locus YOR106W, strain vam3, hits give low values 1.03 | S. cerevisiae deletion strains, locus YOR136W, strain idh2, hits give low values 0.982 | S. cerevisiae deletion strains, locus YOR144C, strain elg1, hits give low values 0.985 | S. cerevisiae deletion strains, locus YOR184W, strain ser1, hits give low values 1 | S. cerevisiae deletion strains, locus YOR231W, strain MKK1, hits give low values 0.933 | S. cerevisiae deletion strains, locus YOR265W, strain rbl2, hits give low values 0.988 | S. cerevisiae deletion strains, locus YOR270C, strain vph1, hits give low values 1.02 | S. cerevisiae deletion strains, locus YOR290C, strain snf2, hits give low values 1.02 | S. cerevisiae deletion strains, locus YOR316C, strain cot1, hits give low values 0.986 | S. cerevisiae deletion strains, locus YPL051W, strain arl3, hits give low values 0.992 | S. cerevisiae deletion strains, locus YPL055C, strain LGE1, hits give low values 1 and 0.997 | S. cerevisiae deletion strains, locus YPL078C, strain atp4, hits give low values 1.02 | S. cerevisiae deletion strains, locus YPL106C, strain sse1, hits give low values 1.01 | S. cerevisiae deletion strains, locus YPL240C, strain hsp82, hits give low values 0.994 | S. cerevisiae deletion strains, locus YPL241C, strain CIN2, hits give low values 0.981 and 1 | S. cerevisiae deletion strains, locus YPL256C, strain CLN2, hits give low values 0.914 | S. cerevisiae deletion strains, locus YPR119W, strain clb2, hits give low values 0.977 | S. cerevisiae deletion strains, locus YPR141C, strain kar3, hits give low values 0.961 | S. cerevisiae deletion strains, locus YPR163C, strain tif3, hits give low values 1 | S. cerevisiae deletion strains, locus YPR167C, strain met16, hits give low values 0.993 | S. cerevisiae deletion strains, strain wtn01, hits give low values 1.02 | S. cerevisiae strains, strain wild type, hits give low values 0.984
